Source: PubChem BioAssay AID686979 (National Center for Advancing Translational Sciences (NCATS), 2013)
Out of some 420,000 compounds screened, about 50,000 (12%) were called active. A call without a number means that no potency is given here. Roughly 26% stayed inconclusive and do not appear here. Calls come from the whole dose curve; as a rule, active = well fitted inhibition curve with a large enough effect; inconclusive = small, poorly fitted or top-dose-only effect; inactive = flat fitted curve, though single readings scatter. This excerpt belongs to a sample that is enriched for actives.

experiment: qHTS for Inhibitors of human tyrosyl-DNA phosphodiesterase 1 (TDP1): qHTS in cells in presence of CPT; conditions: chicken DT40 Tdp1-/-;hTDP1 cells + 20 nM CPT, ATP luminescence, 48 h; series mostly up to 46.2 µM; note: nearly all actives have a fitted effect of over 55% in size
How it was run: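 Chicken DT40 Tdp1-/- cells complemented with human TDP1, 400 cells/well, exposed to compounds plus 20 nM camptothecin for at least 48 h at 37 C; viability read as ATP content by CellTiter-Glo luminescence.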
Potency is the fitted concentration of half-maximal effect.

SMILES | Potency
COCCNC(=O)c1ccc2nc(Cc3ccc(OC)c(OC)c3)oc2c1 | inactive
O=C(CCS(=O)(=O)c1ccccc1)N(Cc1cccnc1)c1nc2c(F)cccc2s1 | 3.66 µM (active)
CCNC(=O)C1(C)CCCN(C(=O)c2c(C)noc2C)C1 (configuration not stated) | inactive
CC(C)=CCN1CCN(Cc2ccc(Oc3ncccn3)cc2)CC1CCO (configuration not stated) | inactive
Fc1ccccc1N=C1Nc2cccc3cccc1c23 | inactive
O=C(Cn1c(-c2cscn2)nc2ccccc21)Nc1ccc(Cl)cc1 | 5.8 µM (active)
Cc1ccc(S(=O)(=O)N(C)c2ccc(OCC(=O)OCc3ccc(C#N)cc3)cc2)cc1 | inactive
Cc1ccc2c(c1)C(c1ccccc1)N(C(=O)c1ccc(F)cc1)CC(=O)N2 (configuration not stated) | inactive
COc1ccc(CNC(=O)c2cc3c(=O)[nH]c4ccccc4c3s2)cc1 | inactive
CC(=O)Nc1ccc(OCC(=O)NCc2ccc(C)cc2)cc1 | inactive
Oc1ccc(/C=N/Nc2nc(-c3ccccc3F)nc3ccccc23)c(O)c1 | 5.8 µM (active)
Cc1cc(/C=C2\SC(=O)N(C)C2=O)c(C)n1-c1cccc(C(=O)O)c1 | inactive
C/C(CC(=O)Nc1ccc(N(C)C)cc1)=N\NC(=O)c1ccccc1F | inactive
O=C1CCN(CCCc2ccccc2)CCN1CCO | inactive
CC(C)Cn1c(=O)c2ccccc2n2c(CCC(=O)N3CCN(c4cccc(Cl)c4)CC3)nnc12 | 10.3 µM (active)
Cc1cc(NC(=O)CCC(=O)N(CC(=O)NCC2CCCO2)c2ccccc2)no1 (configuration not stated) | inactive
COc1ccc2[nH]c(=O)c(-c3noc(-c4ccc(F)cc4)n3)cc2c1 | inactive
CCOc1ccc(N(C)S(=O)(=O)c2cnc[nH]2)cc1 | inactive
CC1(C)Cc2cccc(OCC(=O)NCc3ccccc3)c2O1 | inactive
Cc1nc2cnc(Nc3ccccc3)nc2n(C[C@H]2CCCO2)c1=O | inactive
O=S(=O)(c1cnccc1N1CCN(/N=C/c2ccc(Br)cc2)CC1)N1CCCCC1 | 18.4 µM (active)
COc1ccc(CNS(=O)(=O)c2ccc(NC(=O)N3CCCCC3)cc2)cc1 | 18.4 µM (active)
Cn1cnc([N+](=O)[O-])c1Nc1ccccc1O | inactive

SMILES | Potency
CC(C)(C)n1nnnc1C(c1ccc(F)cc1)N1CCN(Cc2ccc3c(c2)OCO3)CC1 (configuration not stated) | inactive
O=C1OCCOC2CCCc3oc(-c4ccccc4)c1c32 (configuration not stated) | inactive
CC(CN1CCOCC1)OC(=O)c1ccc(Cl)cc1Cl (configuration not stated) | inactive
O=c1[nH]c2ccc(S(=O)(=O)N3CCCC3)cc2[nH]1 | inactive
O=C(NCc1ccc2c(c1)OCO2)c1cc([N+](=O)[O-])ccc1N1CCOCC1 | 3.26 µM (active)
CCC(=O)OCc1c(C(F)(F)F)nn(C)c1Oc1cccc(C(F)(F)F)c1 | inactive
CC(=O)Nc1cccc(-c2nc3ccccc3s2)c1C | inactive
CC1=C(C(=O)OCc2ccccc2)C(c2ccc(C(F)(F)F)cc2)NC(=O)N1CCCCCC(=O)O (configuration not stated) | inactive
COc1ccc(-c2csc(C(O)c3cccc(Cl)c3)n2)cn1 (configuration not stated) | 16.4 µM (active)
C=CCn1c(=NC(=O)c2cccs2)sc2cc(NC(C)=O)ccc21 | 13 µM (active)
O=C(CN(C(=O)c1nsc(Cl)c1Cl)c1cccc(F)c1)NC1CCCC1 | inactive
CN1CCN(c2ccc([N+](=O)[O-])c(Sc3nc4ccccc4[nH]3)c2)CC1 | inactive
COc1ccc(/C=C(\C#N)C(=O)ONC2=NCCCCC2)cc1 | 16.4 µM (active)
O=C(COC(=O)/C=C/c1ccc(OC(F)F)cc1)NC1CCCCC1 | inactive
CCOc1cc(C)c(Cl)cc1S(=O)(=O)n1nnc2ccccc21 | inactive
C=CC[C@H](CC(=O)OC(C)(C)C)C(=O)OC[C@H]1CCCN1C(=O)[C@H](CC=C)CC(=O)N(CCO)Cc1ccccc1 | 16.4 µM (active)
COc1ccccc1N(CC(=O)Nc1ccc(C(F)(F)F)cc1)S(C)(=O)=O | inactive
COc1ccc(/C=N/NC(=O)c2ccc3c(c2)OCCO3)c(OC)c1 | inactive
O=C(NC1CCCC1)c1ccc(Br)s1 | inactive
CC(C)[C@H](NC(=O)N1c2ccccc2NC(=O)[C@@H]1C(C)C)C(=O)N[C@H](C(=O)O)c1ccccc1 | inactive
O=C(C1CCCN(S(=O)(=O)c2cccc3nonc23)C1)N1CCN(c2ccccc2F)CC1 (configuration not stated) | 18.4 µM (active)
COc1ccc(Cc2nnc(SCC(=O)Nc3ccc(C)c(Cl)c3)[nH]c2=O)cc1 | inactive
CC1CCN(C(=O)Cn2c(=O)n(-c3ccc(Cl)cc3)c(=O)c3c4c(sc32)CCC4)CC1 | inactive

SMILES | Potency
CS(=O)(=O)N1CCCCC1c1cc(C(=O)NCc2ccccc2)no1 (configuration not stated) | inactive
CS(=O)(=O)c1ccc(Cl)c(NC(=O)COC(=O)c2cccc(S(=O)(=O)N3CCCC3)c2)c1 | inactive
COc1cc(C(F)(F)F)nc2c(Br)c(C(C)(C)C)nn12 | inactive
CN(C(=O)CSc1nnc(C2CC2)n1C)C1CCCc2ccccc21 (configuration not stated) | inactive
Cc1ccc(-c2cc(-c3coc4ccccc4c3=O)c3c(n2)-c2cc(Cl)ccc2OC3)cc1 | inactive
CN1CCN2c3ccccc3Cc3ccccc3[C@@H]2C1 | 13.3 µM (active)
C=CC[C@@H](CC(=O)NCCO)C(=O)N[C@H](C)COC(=O)[C@@H](CC=C)CC(=O)OC(C)(C)C | inactive
COc1cc(C(=O)N2CCC(c3ccncc3)CC2)cc(OC)c1OC | inactive
Oc1ccc2c(c1)OCC1c3cc4c(cc3OC21)OCO4 (configuration not stated) | inactive
O=C(NC1CCCC1)C(c1ccco1)N(C(=O)c1ccco1)c1ccc(F)cc1 (configuration not stated) | inactive
COc1cccc(-c2cccc(NC(=O)C3CCN(C4CCC4)CC3)c2)c1 | inactive
COc1cc(C(=O)N2CCOCC2)cc(OC)c1OC | inactive
Cc1cc(Oc2ccc(Cl)cc2)nc(SCC(=O)c2ccccc2)n1 | 23.1 µM (active)
CC(=NCc1ccco1)C1=C(O)c2ccccc2C1=O | inactive
CCn1c(SCc2ccccc2)nc2c(c1=O)SCC2 | inactive
COc1ccc(-n2nnnc2-c2nc3ccccc3s2)cc1 | inactive
COCCNC(=O)c1cc2c(Br)ccc(Br)c2nc1N | inactive
Cc1cc(C)nc(SCC(=O)c2ccc(Cl)cc2)n1 | inactive
COC(=O)C1=NNC2(c3ccc(C)cc3)C(=O)N(c3cccc(C)c3C)C(=O)C12 (configuration not stated) | inactive
CCc1ccc([C@@H]2CC(=O)[C@@H]3CN(S(=O)(=O)c4ccc(C)cc4)[C@H](c4ccc(Cl)cc4)C[C@@H]3N2S(=O)(=O)c2ccc(C)cc2)cc1 | inactive
CCN(CC)CCn1cnc2c1c(=O)n(CCOC(=O)c1cc(OC)c(OC)c(OC)c1)c(=O)n2C | inactive
